According to PubChem BioAssay AID2242 (National Center for Advancing Translational Sciences (NCATS), 2010):
Out of some 200,000 compounds screened, about 720 (0.36%) were called active. Roughly 8% stayed inconclusive and do not appear here. Calls follow the shape of the dose curve; as a rule, active = well fitted activation curve with a large enough effect; inconclusive = small, poorly fitted or top-dose-only effect, or effect the other way, or another doubt; inactive = flat fitted curve, though single readings scatter. Some of the results follow.

These compounds were tested against Lysosomal alpha-glucosidase (Homo sapiens) (UniProt P10253) (assay: qHTS Assay for Activators of Human alpha-Glucosidase as a Potential Chaperone Treatment of Pompe Disease). Details: purified enzyme, 4-MU-alpha-glucoside fluorescence, 20 min; series mostly up to 76.9 µM.
In short: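 Compounds titrated up to 77 uM against 4 nM enzyme and 400 uM methylumbelliferyl substrate at room temperature, 20 min, pH 5.0. Basic stop, then 4-methylumbelliferone fluorescence (365/440 nm) normalized to no-enzyme and enzyme controls; Hill-equation AC50.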
Also: nearly all actives have a fitted effect of over 80% in size.
Potency is read from the fitted curve at half-maximal effect.

Potency, active:
O=c1[nH]cnc2nc(-c3ccccc3)c(-c3ccccc3)nc12 35.5 µM
Nc1ccc2nc(-c3ccccc3)sc2c1 35.5 µM
COC(=O)c1ccc2c(=O)n(CCCCCC(=O)O)c(=O)[nH]c2c1 31.6 µM
COc1ccc2cc3cc(C(=O)NCC4CCCO4)oc3nc2c1 (configuration not stated) 35.5 µM
CC1=C(C#N)C(c2cccnc2)C2=C(CC(C)(C)CC2=O)N1 (configuration not stated) 28.2 µM
CCC(C)n1c(-c2ccco2)nc2nc3ccccc3nc21 (configuration not stated) 39.8 µM
CCN1c2ccccc2-c2nc3ccccc3n2C1c1ccco1 (configuration not stated) 35.5 µM
CC(C)c1cc(=O)oc2c3c4c(cc12)CCCN4CCC3 35.5 µM
O=c1oc2c(CN3CCCCC3)c(O)ccc2c2c1CCCCC2 35.5 µM
CCOC(=O)c1cnc2sc3c(n2c1=O)CCCC3 39.8 µM
COCCn1cc(C(=O)N2CCN(C)CC2)c2c3ccccc3n(C)c2c1=O 35.5 µM
CCC(=O)Nc1c(C#N)c2nc3ccccc3nc2n1-c1ccccc1C 39.8 µM
CCCCN(CC)CCNC(=O)CCC(=O)Nc1ccc2nc(N3CCN(C)CC3)cc(C)c2c1 28.2 µM
Cc1oc2cc(O)ccc2c(=O)c1Oc1ccc2ccccc2c1 39.8 µM
COc1cc(C(=O)Nc2cc(-c3cn4cccnc4n3)ccc2C)cc(OC)c1OC 35.5 µM
COC(=O)Cc1c(C)c2ccc(OC(=O)c3ccccc3)cc2oc1=O 35.5 µM
Cc1csc(NC(=O)c2ccccc2O)n1 39.8 µM
CCCn1c(=NC(C)=O)c(C(=O)OCC)cc2c(=O)n3ccccc3nc21 35.5 µM
CCOC(=O)c1cc2ccc(OC(=O)c3ccco3)cc2oc1=O 35.5 µM
COCCN(CCOC)Cc1c(O)ccc2c3c(c(=O)oc12)CCC3 35.5 µM
OCCN(CCO)c1ccc2ccccc2c1 35.5 µM
COCc1cc(=O)n2c([nH]c3ccccc32)c1C#N 35.5 µM
Cc1cc(=O)oc2cc(OCc3ccc(C(=O)N4CCN(c5ccccc5)CC4)cc3)ccc12 39.8 µM
CCCS(=O)(=O)n1nc(-c2ccc(Br)cc2)cc1N 39.8 µM
Nc1ccc(-c2nc3ccc(N)cc3o2)cc1 35.5 µM
CCc1cc2c(C)cc(=O)oc2cc1OC(=O)C1CCCN1C(=O)OC(C)(C)C (configuration not stated) 31.6 µM
Cc1c(C)c2cc(Cl)c(O)c(CN(C)C)c2oc1=O 39.8 µM
COCCn1c(N)c(S(=O)(=O)c2cccs2)c2nc3ccccc3nc21 35.5 µM
Cc1ccc(-c2cc(-c3ccccc3)c(C#N)c(N)n2)o1 35.5 µM
Cc1cc(N2CCC(C)CC2)nc2ccc(N3C(=O)CCC3=O)cc12 31.6 µM
CC1C2=C(CC(C)(C)CC2=O)NC2=C1C(=O)CC(C)(C)C2 35.5 µM
O=S(=O)(c1ccc(N2CCC(c3ccc(Cl)cc3)=N2)cc1)N(CCO)CCO 35.5 µM
Cc1ccc(-c2cn3cccnc3n2)cc1NC(=O)c1ccc(Br)o1 35.5 µM
N#C/C(=C(/O)CCCl)c1ccccn1 39.8 µM
N#Cc1cc2c(=O)n3ccccc3nc2n(-c2ccccc2Cl)c1=O 35.5 µM
O=C(c1cc2c(s1)-c1ccccc1OC2)N1CCc2ccccc2C1 35.5 µM
COC(=O)C1=CN(CCCN2CCCC2=O)C=C(C(=O)OC)C1c1ccccc1C(F)(F)F 28.2 µM
CCCN(CCC)CCCNC(=O)c1cc2cc3ccc(OC)cc3nc2o1 28.2 µM
CCCCCOC(=O)c1c(N)n(CCOC)c2nc3ccccc3nc12 35.5 µM
Cn1c(C(=O)NCC2CCCO2)cc2c(=O)n3ccccc3nc21 (configuration not stated) 31.6 µM
CCOC(=O)c1cc2c(=O)n3ccccc3nc2n(Cc2ccco2)c1=NC(=O)c1ccccc1OC 31.6 µM
CCN1C=C(C(=O)OC)C(c2cccc(OC)c2OC)C(C(=O)OC)=C1 35.5 µM
CCc1cc(=O)oc2c(CN3CCCC3)c(O)c(Cl)cc12 39.8 µM
COc1cccc(-c2ccc(C#N)c(OC(=O)c3ccc(Cl)cc3)n2)c1 35.5 µM
CC(C)CCn1c(N)c(S(=O)(=O)c2cccs2)c2nc3ccccc3nc21 35.5 µM
Cc1cc(=O)oc2cc(OC(=O)c3cncc(Br)c3)ccc12 17.8 µM
O=C(Nc1ccc(-c2nc3ccccc3[nH]2)cc1)c1cccc(N2C(=O)CCC2=O)c1 35.5 µM
Cc1ccc2cc3c(nc2c1)N(c1ccccc1)CC3 22.4 µM
COC(=O)c1c(N)n(-c2ccc(NC(C)=O)cc2)c2nc3ccccc3nc12 28.2 µM
CCOCCCn1c(=NC(C)=O)c(C#N)cc2c(=O)n3ccccc3nc21 31.6 µM
C=CCn1c(N)c(C(=O)OC(C)(C)C)c2nc3ccccc3nc21 35.5 µM
O=c1cccc2n1Cc1cc3ccccc3nc1-2 35.5 µM
COc1ccc2cc3cc(C(=O)NCCN4CCN(Cc5ccccc5)CC4)oc3nc2c1 28.2 µM
CCC(C)NC(=O)CCC(=O)Nc1ccc2nc(N3CC(C)CC(C)C3)cc(C)c2c1 (configuration not stated) 31.6 µM
CNc1oc(/C=C/c2ccccc2)nc1C#N 35.5 µM
N#Cc1c(N)n(CCCN2CCOCC2)c2nc3ccccc3nc12 35.5 µM
Cc1ccc(-n2c(=O)c(C#N)cc3c(=O)n4cccc(C)c4nc32)cc1 10 µM
Cc1cc(=O)oc2c(CN3CCC(C)CC3)c(O)c(Cl)cc12 35.5 µM
O=c1oc2c(CN3CCOCC3)c(O)ccc2c2c1CCC2 25.1 µM
CCOC(=O)c1nc2nc(-c3cccs3)cc(C(F)(F)F)n2n1 14.1 µM
Cc1cccn2c(=O)c3cc(C#N)c(=O)n(CCCN4CCOCC4)c3nc12 35.5 µM
COc1cccc(C2CN(c3ccc(F)cc3F)N=C2c2cccs2)c1OC (configuration not stated) 39.8 µM
CSc1cnc2c(=O)n(C)c(=O)[nH]c2n1 35.5 µM
Cc1cc(N2CCOCC2)nc2ccc(NC(=O)CCC(=O)N3CCCCC3)cc12 35.5 µM
Oc1ccc(N=Cc2ccc(-c3cccs3)s2)cc1 31.6 µM
CCN1CCN(Cc2c(O)c(Cl)cc3c(C)cc(=O)oc23)CC1 35.5 µM
COc1ccc(-c2cc(=Nc3c(C)n(C)n(-c4ccccc4)c3=O)c3ccccc3o2)cc1 35.5 µM
Cc1cc(N2CCOCC2)nc2ccc(NC(=O)CCC(=O)N3CCCC(C)C3)cc12 (configuration not stated) 39.8 µM
CC(C)c1ccc2oc3nc(N)c(C(=O)O)cc3c(=O)c2c1 35.5 µM
COCCN1C=C(C(=O)OC)C(c2cc(Br)c(OC)c(OC)c2)C(C(=O)OC)=C1 35.5 µM
N#Cc1cc2ccccc2nc1N 39.8 µM
Cc1cc(=O)oc2c(CN3CCN(C)CC3)c(O)c(Cl)cc12 35.5 µM
CN(C)C(=O)COc1ccc2cc(-c3ccccc3)c(=O)oc2c1 35.5 µM
CCCOc1ccc(C2C(C(=O)OC)=CN(CCOC)C=C2C(=O)OC)cc1 35.5 µM
COc1ccc2cc(/C=N/NC(=O)CN(c3ccccc3)S(=O)(=O)c3ccccc3)c(Cl)nc2c1 35.5 µM
Nc1nc2nc(-c3ccc(Cl)cc3)cc(C(F)(F)F)n2n1 31.6 µM
c1ccc2c(c1)NC1(CCCC1)n1c-2nc2ccccc21 31.6 µM
Fc1ccc(C2CC(c3cccs3)=NN2c2ccccc2)cc1 (configuration not stated) 31.6 µM
CCCC1(C)Nc2ccccc2-c2nc3ccccc3n21 (configuration not stated) 31.6 µM
CCCn1c(=O)c2c(C(=O)OCC)cc(-c3ccco3)nc2n(CCC)c1=O 35.5 µM
COc1ccccc1C1CN(c2ccc(F)cc2F)N=C1c1cccs1 (configuration not stated) 28.2 µM
CCCn1c(=O)[nH]c(=O)c2c(C(=O)OCC)cc(-c3cccs3)nc21 35.5 µM
COCCCNC(=O)c1c(N)n(-c2cccc(S(N)(=O)=O)c2)c2nc3ccccc3nc12 35.5 µM
COc1ccccc1C1CN(c2ccccc2)N=C1c1cccs1 (configuration not stated) 39.8 µM
Cc1nc2cc3ccccc3cc2c(=O)[nH]1 25.1 µM
Nc1nc2nccc(-c3ccc(Cl)cc3)n2n1 22.4 µM
CCCOc1ccc2cc(-c3ccccn3)c(=O)oc2c1 39.8 µM
CCOc1ccc(C2C(C(=O)OC)=CN(CCOC)C=C2C(=O)OC)cc1 35.5 µM
COc1ccc(-c2cc(C(F)(F)F)n3nc(N)nc3n2)cc1 35.5 µM
COC(=O)C1=CN(C)C=C(C(=O)OC)C1c1ccsc1 35.5 µM
Nc1nc2nc(-c3cccs3)cc(C(F)(F)F)n2n1 28.2 µM
COc1ccc(-c2cc3ccc(OCc4nn[nH]n4)cc3oc2=O)cc1 35.5 µM
C=CCn1c(=O)c(C#N)cc2c(=O)n3ccccc3nc21 35.5 µM
CCCCCCc1cc2cc(C(N)=O)c(=N)oc2cc1O 31.6 µM
O=c1oc2cc(Oc3c([N+](=O)[O-])cc(C(F)(F)F)cc3[N+](=O)[O-])ccc2c2c1CCCC2 35.5 µM
FC(F)(F)c1cc(-c2cccs2)nc2ncnn12 28.2 µM
O=c1c(-c2nnc(SCc3ccc(Cl)cc3)o2)cccn1Cc1ccccc1 39.8 µM
